This is an account of results in ChEMBL document CHEMBL3988442, “University of Dundee, Small-Polar-MMV Screening Library” (2021).

The target of this assay is T1, Methionyl-tRNA synthetase, putative (Leishmania donovani (strain BPK282A1)) (UniProt E9BF75).
T1 sequence (whole entry): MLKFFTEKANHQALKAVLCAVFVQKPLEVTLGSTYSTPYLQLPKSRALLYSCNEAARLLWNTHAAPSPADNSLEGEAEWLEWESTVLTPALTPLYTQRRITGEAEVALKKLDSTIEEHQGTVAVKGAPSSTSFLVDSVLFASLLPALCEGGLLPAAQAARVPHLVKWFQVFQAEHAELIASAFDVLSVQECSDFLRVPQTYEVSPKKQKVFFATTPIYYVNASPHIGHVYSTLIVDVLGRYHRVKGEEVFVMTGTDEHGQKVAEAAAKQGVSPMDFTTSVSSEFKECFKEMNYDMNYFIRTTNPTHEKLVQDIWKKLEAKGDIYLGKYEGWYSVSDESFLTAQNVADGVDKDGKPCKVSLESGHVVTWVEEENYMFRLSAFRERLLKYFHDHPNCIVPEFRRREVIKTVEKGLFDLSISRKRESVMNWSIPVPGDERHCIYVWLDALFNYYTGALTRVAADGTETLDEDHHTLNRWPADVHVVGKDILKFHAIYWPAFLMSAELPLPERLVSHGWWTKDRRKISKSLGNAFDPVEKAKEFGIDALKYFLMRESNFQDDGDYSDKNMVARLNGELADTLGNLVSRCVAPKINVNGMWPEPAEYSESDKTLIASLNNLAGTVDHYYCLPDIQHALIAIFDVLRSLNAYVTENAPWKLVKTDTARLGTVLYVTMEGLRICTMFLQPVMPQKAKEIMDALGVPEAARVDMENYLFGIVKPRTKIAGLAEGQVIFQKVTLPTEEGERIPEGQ
Put plainly: Leishmania donovani Methionine tRNA synthetase (LdMetRS):v7. Dose response assay. The arrangement: conc 80 nM, time 150 minutes. It counts as functional.

On to `COC(=O)c1sc2nc(C)nc(NCc3cccnc3)c2c1C`, for which the PXC50 is, setting by setting: (MAX_EFFECT 10.38251366) < 4; (MAX_EFFECT 11.22994652) < 4.
As to `Cc1nc(N2CCN(c3ncccn3)CC2)c2c3c(sc2n1)CCCC3`, the PXC50 by setting is: (MAX_EFFECT 19.78609626) < 4; (MAX_EFFECT 20.21857923) < 4.
On to `CC(C)C[C@@H](COc1cccc(F)c1Oc1ccc(Cl)cc1)NS(C)(=O)=O`, for which the PXC50 is < 4 (MAX_EFFECT 6.609808102) and < 4 (MAX_EFFECT 8.902691511).
With `CN(C)C(=O)N1CCN(c2ccc3ccc(C(=O)NC4CC4)cn23)CC1`, the PXC50 was 4.05 (BOTTOM 3.433705082, HILLSLOPE 1.394575879, MAX_EFFECT 54.57943925, TOP 100.0) and < 4 (MAX_EFFECT 48.07256236).
As to `CC(C)C[C@H](N)COc1ccccc1-c1ccccc1`, the PXC50 by setting is: (MAX_EFFECT 19.82942431) < 4; (MAX_EFFECT 21.32505176) < 4.
Regarding `CCNc1cc(-c2ccccn2)nc(Nc2ccc(F)cc2)n1`, the PXC50 reads like this: (MAX_EFFECT 11.72707889) < 4; (MAX_EFFECT 12.21532091) < 4.
For the compound `FC1(F)CCN(Cc2cccnc2)CC12CCN(c1cnccn1)C2` (stereo not given), the PXC50 was < 4 (MAX_EFFECT 4.081632653) and < 4 (MAX_EFFECT 6.355140187).
Regarding `Cc1cc(C(F)(F)F)nc(NCCc2ccccc2)n1`, the PXC50 was < 4 (MAX_EFFECT 6.557377049) and < 4 (MAX_EFFECT 10.16042781).
Consider `CC1CCc2c(sc3nc(CN4CCOCC4)nc(NCC4CC4)c23)C1` (stereo not given), for which the PXC50 was < 4 (MAX_EFFECT 17.08542714) and < 4 (MAX_EFFECT 17.93611794).
With `CCc1nc(N2CCN(c3ncccn3)CC2)c2cc(CC)sc2n1`, the PXC50 (MAX_EFFECT 23.46666667) is < 4 and the PXC50 (MAX_EFFECT 25.3968254) is < 4.
Take `CS(=O)(=O)N1CCN(c2ccc3ccc(C(=O)NCCN4CCc5ccccc5C4)cn23)CC1`: the PXC50 (BOTTOM 9.287524867, HILLSLOPE 2.626114762, MAX_EFFECT 78.976234, TOP 76.44379257) was found to be 4.95 and the PXC50 (BOTTOM -0.296501823, HILLSLOPE 1.63582329, MAX_EFFECT 73.68421053, TOP 78.31707036) worked out at 5.09.
For `Cc1nc(NCC(=O)O)c2cc(-c3ccccc3)sc2n1`, the PXC50 by setting is: (MAX_EFFECT 8.533333333) < 4; (MAX_EFFECT 10.58201058) < 4.
`CN1CCN(C(=O)CNC(=O)c2ccc3ccc(N4CCN(S(C)(=O)=O)CC4)n3c2)CC1`: the PXC50 (BOTTOM 0.0904, HILLSLOPE 2.137945772, MAX_EFFECT 50.23923445, TOP 52.555747) worked out at 4.83 and the PXC50 (BOTTOM 3.391781155, HILLSLOPE 3.900764743, MAX_EFFECT 59.59780622, TOP 59.91227163) worked out at 4.76.
As for `COC(=O)CN(C)c1nc(-c2cccs2)nc2sc(C)c(C)c12`, the PXC50 runs as follows: (MAX_EFFECT 23.66412214) < 4; (MAX_EFFECT 24.93702771) < 4.
Take `CC(C)C[C@@H](COc1cccc(F)c1Oc1ccc(Cl)cc1)N(C)C`: the PXC50 was < 4 (MAX_EFFECT 6.418219462) and < 4 (MAX_EFFECT 11.30063966).
In the case of `O=C(c1c[nH]cn1)N1CCC(F)(F)C2(CCN(c3ncccn3)C2)C1` (stereo not given), the PXC50 (MAX_EFFECT 6.572769953) is < 4 and the PXC50 (MAX_EFFECT 11.2962963) was < 4.
Turning to `Nc1noc2ccc(-c3cnc4ccc(NC5CC5)nn34)cc12`, the PXC50 by setting is: (MAX_EFFECT 22.39185751) < 4; (MAX_EFFECT 25.87719298) < 4.
As for `CCOC(=O)N1CCN(c2nc(C)nc3scc(-c4cccs4)c23)CC1`, the PXC50 runs as follows: (MAX_EFFECT 28.24427481) < 4; (MAX_EFFECT 28.46347607) < 4.
For `CCNC(=O)C1CCCN(c2nc(C)nc3sc4c(c23)CCC4)C1` (stereo not given), the PXC50 (MAX_EFFECT 7.25388601) is < 4 and the PXC50 (MAX_EFFECT 9.574468085) was < 4.
In the case of `CC(=O)N1CCC(NC(=O)c2ccc3ccc(N4CCN(S(C)(=O)=O)CC4)n3c2)CC1`, the PXC50 by setting is: (BOTTOM 2.919824671, HILLSLOPE 1.594432626, MAX_EFFECT 67.35849057, TOP 70.74594509) 4.9; (BOTTOM 3.112441615, HILLSLOPE 1.895765793, MAX_EFFECT 63.92694064, TOP 65.42596591) 4.95.
Regarding `CS(=O)(=O)Nc1cccc2c(=O)cc(C(=O)NCC3(O)CCCCC3)oc12`, the PXC50 was < 4 (MAX_EFFECT 2.53968254) and < 4 (MAX_EFFECT 4.743083004).
Take `Cc1nc(NCCC(C)C)c2c3c(sc2n1)CCCC3`: the PXC50 reads like this: (MAX_EFFECT 30.4) < 4; (MAX_EFFECT 33.86243386) < 4.
With `COCCNc1nc(-n2nc(C)cc2C)nc2sc3c(c12)CCCC3`, the PXC50 (BOTTOM 1.301145561, HILLSLOPE 1.464534306, MAX_EFFECT 52.38095238, TOP 100.0) stood at 4.33 and the PXC50 (BOTTOM -0.0791, HILLSLOPE 1.372664479, MAX_EFFECT 81.02766798, TOP 100.0) was determined as 4.48.
`O=C(NCC1CCCCC1)c1cc(=O)c2cc[nH]c(=O)c2o1`: the PXC50 (MAX_EFFECT 5.901116427) is < 4 and the PXC50 (MAX_EFFECT 6.333973129) is < 4.
Consider `CN(c1ncnc2sccc12)C1CCCN(c2cccnn2)C1` (stereo not given), for which the PXC50 by setting is: (MAX_EFFECT 11.26760563) < 4; (MAX_EFFECT 18.33333333) < 4.
On to `CN(CC1CC1)c1ccc2ccc(C(=O)NC3CCCCC3)cn12`, for which the PXC50 is 4.49 (BOTTOM 1.124026448, HILLSLOPE 1.465093934, MAX_EFFECT 59.86394558, TOP 70.1166241) and 4.05 (BOTTOM 5.503846383, HILLSLOPE 1.186903167, MAX_EFFECT 58.31775701, TOP 100.0).
In the case of `CS(=O)(=O)N1CCN(c2ccc3ccc(C(=O)NC4CCCC4)cn23)CC1`, the PXC50 by setting is: (BOTTOM 3.919126037, HILLSLOPE 1.949141012, MAX_EFFECT 63.17460317, TOP 66.86118232) 4.76; (BOTTOM 4.67001684, HILLSLOPE 2.010919918, MAX_EFFECT 67.58893281, TOP 64.90205504) 5.
Turning to `N[C@H](COc1cccc(F)c1Oc1ccc(Cl)cc1)CC1CCCCC1`, the PXC50 reads like this: (BOTTOM 8.516712257, HILLSLOPE 1.897669447, MAX_EFFECT 94.20289855, TOP 100.0) 4.49; (BOTTOM 8.547488971, HILLSLOPE 2.365761437, MAX_EFFECT 99.14712154, TOP 101.5267465) 4.51.
Take `CS(=O)(=O)Nc1cccc2c(=O)cc(C(=O)NCC3CCCCC3)oc12`: the PXC50 was < 4 (MAX_EFFECT 0.797448166) and < 4 (MAX_EFFECT 2.111324376).
For `COc1ccc(-c2cc(C(F)(F)F)nc(N3CCCCC3)n2)cc1OC`, the PXC50 is < 4 (MAX_EFFECT 2.702702703) and < 4 (MAX_EFFECT 3.015075377).
